EWS-Fli block: blocks EWS/Fli oncoprotein-driven transcription; A673 NR0B1-luciferase reporter, viability-normalised; inhibition, % at 12.6 µM; 350,000 compounds, 0.67% hits; AID 651661;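 active means mean inhibition of at least 50% after viability correction, with every replicate also passing that limit; inconclusive means mean reaches 50% but only one of two replicates passes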;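 further: firefly luciferase signal divided by Alamar Blue viability fluorescence both relative to DMSO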
Shn3 inh set2: inhibitors of Schnurri-3 3'UTR reporter in osteoblasts; Clone20 osteoblast Shn3 3'UTR firefly luciferase, 24 h; inhibition, % at 12.5 µM; 360,000 compounds, 0.52% hits;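 active means mean inhibition of at least 75% with every replicate also reaching 75%; inconclusive means mean inhibition at least 75% but some replicate below; inactive means mean inhibition below 75%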;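 further: 0% = median of neutral control wells and 100% = pilot-screen positive control compound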
TRPM1 prom inh: reduces MITF-dependent TRPM1 promoter luciferase signal; SK-MEL-5 TRPM1 promoter luciferase, 24 h; inhibition, % at 12.5 µM; 330,000 compounds, 0.83% hits; AID 488899;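 active means mean inhibition across replicates of 60% or more, whatever share of single replicates reaches that level; inconclusive means some that reach 60%, reason not given; inactive means mean inhibition across replicates below 60%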
PAX8 reporter: PAX8 transcriptional activity inhibition. RMG-I TPO-luciferase reporter, SteadyGlo, 24 h. inhibition, % at 12.6 µM. 360,000 compounds, 1.2% hits;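 active means mean replicate inhibition at least 60% with every replicate also reaching 60%; inconclusive means only one of the two criteria is met; inactive means mean below 60% and not all replicates reaching 60%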;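 further: luciferase light reporting Pax8 driven TPO promoter activity; plate controls were median of neutral control wells for no effect and mitoxantrone controls for full effect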
EBV LMP1 NFkB: reduces LMP1-driven NF-kappaB luciferase signal; LMP1-induced NF-kappaB luciferase reporter cells, luminescence; inhibition, % at 12.5 µM; 350,000 compounds, 0.69% hits; AID 504558; in the data active means inhibition above about 41%; inconclusive means no clear call, values can overlap the other calls;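 further: 0% = neutral control wells and 100% = reference inhibitor control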
LGR2 antag: Drosophila LGR2 receptor signaling inhibition; HEK293 LGR2, CRE-luciferase, bursicon-stimulated, 4 h; inhibition, % at 9.99 µM; 380,000 compounds, 0.35% hits; AID 720647;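 active means drop in luminescence signal, shown as inhibition above about 50% in the replicate tests, limit read from the data, passing the limit was not always enough; inconclusive means probably only some replicates passing the limit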;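 further: agonist challenge used bursicon conditioned medium at about half maximal strength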
* hit, by the source's call; u = inconclusive; x = no result shown. Rows were chosen to be rich in hits. Some 2.2% of all compounds tested hit in one or more screens of this group.

SMILES | EWS-Fli block | Shn3 inh set2 | TRPM1 prom inh | PAX8 reporter | EBV LMP1 NFkB | LGR2 antag
O=C1C=C(Nc2ccccc2O)c2ccccc2C1=O | -2 | 25 | 100* | x | -4 | -2
Cc1noc(C)c1S(=O)(=O)Nc1ccc2c(c1)C(=O)N([C@H](C)CO)C[C@H](C)[C@H](CN(C)Cc1ccc3c(c1)OCO3)OCCCC[C@@H](C)O2 | -9 | x | x | -53 | x | -1
O=C(Nc1ccc(Cl)c(Cl)c1)Nc1nccs1 | 38 | 51 | -5 | -56 | 66* | -53
C[C@H](CO)N1C[C@H](C)[C@H](CN(C)C(=O)Nc2ccccc2)Oc2ncc(C3=CCCCC3)cc2C1=O | 1 | x | x | x | x | 12
O=C(Nc1cccc(Cl)c1)Nc1ccnc(-c2cccnc2)n1 | -18 | -56 | 2 | 54 | 58* | 16
COc1cccc(NC(=O)CN2CCN(S(=O)(=O)c3ccc(F)cc3)CC2)c1 | -1 | -6 | 4 | x | -7 | -2
C=C1C(=O)OC2CC1C(OC(C)=O)CC(C)=CCCC(C)=CCCC2(C)O (stereo unspecified) | 38 | 94* | x | x | x | x
C[C@@H]1CN([C@@H](C)CO)C(=O)c2cc(C3=CCCCC3)cnc2O[C@H]1CN(C)S(C)(=O)=O | -9 | x | x | x | x | -6
CC(C(=O)NCc1ccc(Cl)cc1)n1cccc1C(=O)c1ccccc1 (stereo unspecified) | 2 | -15 | -7 | 0 | 74* | 7
COCCCn1c(SCC(=O)Nc2ccc(C)cc2)nc2ccccc2c1=O | -9 | 18 | -6 | 12 | 1 | -11
COc1cccc(/C=C2/SC(=S)N(CCCC(=O)Nc3ccc(O)cc3)C2=O)c1 | 5 | 29 | -9 | x | 31 | 5
C[C@@H]1CN([C@H](C)CO)C(=O)c2cc(NC(=O)Nc3cccc4ccccc34)ccc2O[C@@H]1CN(C)C(=O)Nc1cccc2ccccc12 | 6 | x | x | 78* | x | 2
CCN1[C@@H]2c3ccc(-c4cccc(F)c4)c(=O)n3C[C@@H]2[C@@H](CO)[C@@H]1C(=O)OC | -8 | x | x | x | x | 0
COc1ccccc1NC(=O)N[C@H]1C=C[C@H](CC(=O)NCc2ccc(Cl)c(Cl)c2)O[C@@H]1CO | 10 | x | x | 36 | x | -9
Cc1nn(-c2ccccc2)c(C)c1C(=O)OC(C)C(=O)NC1CCCCC1 (stereo unspecified) | 13 | 83* | 11 | -2 | 17 | 9
CCNC(=O)[C@@H]1[C@@H](CO)[C@@H]2Cn3c(ccc(C4=CCCC4)c3=O)[C@H]1N2Cc1ccncc1 | 2 | x | x | x | x | -14
COc1cccc(N=Nc2ccc3ccccc3c2O)c1 | -24 | -81 | 6 | -89 | -10 | 16
NC(=S)NN=Cc1nccc2c(N)cccc12 | -5 | 86* | x | -10 | 76* | 22
COc1ccccc1S(=O)(=O)N[C@@H]1CC[C@H](CCNC(=O)C2CC2)O[C@H]1CO | -5 | x | x | 7 | x | 0
O=C(C[C@@H]1CC[C@@H](NS(=O)(=O)c2ccccc2)[C@H](CO)O1)N1CCN(c2ccccc2)CC1 | 1 | x | x | -13 | x | 1
COc1ccccc1N1CCN(C2=Nc3cccc4cccc2c34)CC1 | -103 | 3 | -95 | -123 | -14 | -40
CCCCCCCn1c2c(c(=N)c3ccccc31)CCC2 | 58* | 97* | 86* | 100* | 21 | 27
Brc1ccc(N=Nc2ccc3ccccc3n2)cc1 | 77* | 82 | 55 | 79* | 63* | 95*
CC(C)NC(=O)N(C)C[C@@H]1Oc2c(NS(=O)(=O)c3ccc(Cl)cc3)cccc2C(=O)N([C@@H](C)CO)C[C@@H]1C | 3 | x | x | 6 | x | -29
CCC(=O)N1[C@H](CO)[C@@H](c2ccccc2)C12CN(Cc1cccnc1)C2 | 6 | x | x | x | x | -23
COc1cc(OC)c(OC)cc1CNc1cc(C)ccc1OC | -3 | 89* | 24 | x | 13 | 9
CS(=O)(=O)Nc1ccc2c(c1)[C@H]1C[C@H](CC(=O)NCc3ccccc3)O[C@@H](CO)[C@H]1O2 | 1 | x | x | 4 | x | 1
CC(C)(C)N(Cc1ccc2c(c1)OCO2)C(=O)/C=C\S(=O)c1ccccc1 (stereo unspecified) | 46 | 71 | 90* | 95* | 19 | 59*
Cc1ccc(Cl)cc1NC(=O)c1cc2ccccc2cc1O | 12 | 73 | 72* | 78* | 37 | 5

Compound activity: PubChem BioAssay, Broad Institute
